The list is not random: actives were taken first. Their share in the collection is about 6.7%.
GDH-TPI inh: counter-screen for M. tuberculosis FBA inhibitors: GDH-TPI coupled enzymes. GDH-TPI coupled enzyme counterscreen, NADH absorbance. inhibition, % at 4.8 µM. 360,000 tested, 1.2% active. AID 588335; in the data active = inhibition above about 30%
BoNT-F LC inh: BoNT F light chain protease inhibition. Multiplex microsphere protease cleavage assay, flow cytometry. inhibition, % at 10 µM. 360,000 tested, 0.22% active. AID 588497; in the data active = inhibition above about 35%, passing the limit was not always enough; inconclusive = no clear call, values can overlap the other calls
Anthrax LF prot: anthrax lethal factor protease inhibition. P15917. multiplex microsphere protease cleavage assay, LF. inhibition, % at 10 µM. 360,000 tested, 0.12% active. AID 588501
FBA Mtb inh: inhibits M. tuberculosis FBA enzyme. P9WQA3. purified M. tuberculosis FBA, fluorescence read-out. inhibition, % at 1 µM. 360,000 tested, 2.3% active. AID 588726; in the data active = inhibition above about 27%
Target sequence (P9WQA3 whole entry, looked up): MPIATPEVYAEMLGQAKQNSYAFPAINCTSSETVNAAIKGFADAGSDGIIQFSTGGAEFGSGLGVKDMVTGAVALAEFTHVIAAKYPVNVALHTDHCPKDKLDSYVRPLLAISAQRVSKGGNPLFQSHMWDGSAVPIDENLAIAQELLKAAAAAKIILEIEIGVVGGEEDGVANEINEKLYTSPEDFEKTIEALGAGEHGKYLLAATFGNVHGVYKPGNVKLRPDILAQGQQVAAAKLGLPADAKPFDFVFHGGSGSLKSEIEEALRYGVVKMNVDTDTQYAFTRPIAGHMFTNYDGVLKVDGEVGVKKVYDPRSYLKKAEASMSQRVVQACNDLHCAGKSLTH
BoNT A protease: blocks Botulinum neurotoxin A light chain protease | AID 588499 | multiplex microsphere protease substrate cleavage, flow cytometry | inhibition, % at 10 µM | 360,000 tested, 0.17% active
Bead autofluor: compound fluorescence in toxin protease inhibitor counterscreen. compound autofluorescence counterscreen, microsphere flow cytometry; active compounds read high. fluorescence intensity (test concentration not listed). 360,000 tested, 3.1% active. AID 624483; in the data active = fluorescence intensity above about 16000; inconclusive = no clear call, values can overlap the other calls
Hits are given with their value; - = inactive; ? = inconclusive; + = active, no number. Rule as the data show it, unless noted: active = inhibition above about 30%; inconclusive = no clear call, values can overlap the other calls; inactive = below that.

SMILES | GDH-TPI inh | BoNT-F LC inh | Anthrax LF prot | FBA Mtb inh | BoNT A protease | Bead autofluor
Cc1cccc(NC(=O)c2ccc(N3CCCCC3)c([N+](=O)[O-])c2)n1 | - | - | - | - | ? | 24725
CC(C)(O)[C@H](O)COc1c2occc2cc2ccc(=O)oc12 | - | - | - | - | - | -
O=C(Nc1nnc(Cc2ccc([N+](=O)[O-])cc2)s1)c1ccc2c(c1)OCO2 | - | - | - | - | - | -
O=C(NN=Cc1ccccc1C(=O)O)c1ccc(NS(=O)(=O)c2cccs2)cc1 | 36.8 | - | - | - | - | -
COC(=O)Nc1ccc2c(c1)N(C(=O)CCN1CCN3CCCC3C1)c1ccccc1S2 (stereo not drawn) | - | - | - | - | ? | 23102
C[C@@H]1CN([C@H](C)CO)C(=O)CCCn2nncc2CO[C@@H]1CN(C)S(=O)(=O)c1ccc(Cl)cc1 | - | - | - | - | - | -
CCN(c1cccc(C)c1)S(=O)(=O)c1cc2[nH]c(=O)c(=O)[nH]c2cc1C | - | - | - | - | - | -
NC(=S)N=Nc1c(O)[nH]c2cc(F)c(F)cc12 | - | - | - | - | - | -
CCOc1ccccc1NC(=O)C1CCCCN1S(=O)(=O)c1ccccc1 (stereo not drawn) | - | - | - | - | - | -
CC(C)(C)NC(=O)CSc1nc2ccc(NC(=O)CSc3nnnn3Cc3ccccc3)cc2s1 | - | ? | - | - | - | -
CC(=O)Nc1nc(-c2ccc(Cl)cc2)nc(C)c1C(C)=O | - | 35.4 | - | - | - | -
Cc1ccc(S(=O)(=O)NCC(=O)Nc2ccc(C(F)(F)F)cc2)cc1 | - | - | - | - | - | 23413
CCOC(=O)c1cnc(SC2CC(=O)N(c3ccc(C)cc3)C2=O)nc1N (stereo not drawn) | - | - | - | - | - | 24081
COc1ccc(-c2cccc([C@H]3[C@@H]4C=CC[C@@H](C)[C@@H]4C(=O)N3Cc3ccccc3)c2)cc1 | - | - | - | - | - | -
C=CCc1cccc(CNc2nc3ccccc3n2C(C)C)c1O | - | - | - | - | ? | 23489
N[C@@H](Cc1ccccc1)c1nnc(SCc2ccccc2Cl)o1 | - | - | - | - | ? | 19863
COc1ccc(OC)c(CNc2nc3ccccc3n2CCN2CCCCC2)c1 | - | - | - | - | - | 16368
NC(=S)N/N=C1\CC(c2ccc3c(c2)OCCO3)Oc2ccc(F)cc21 (stereo not drawn) | 40 | ? | - | - | - | -
Cc1ccccc1-c1nnc(SCC(=O)N(C)C2CCS(=O)(=O)C2)n1C (stereo not drawn) | - | - | - | - | - | -
Cc1nc2ccccc2c(=O)n1/N=C/c1ccc2ccccc2c1O | - | - | - | - | - | -
O=C(CCc1ccccc1)Nc1cccnc1 | - | - | - | - | - | -
Cc1cc(C)nc(NC(=O)c2ccc(Cl)c([N+](=O)[O-])c2)n1 | - | - | - | - | - | -
Cc1cccn2c(=O)c3cc(C#N)c(=NC(=O)c4cccs4)n(CCCOC(C)C)c3nc12 | - | ? | - | + | - | -
N/C(=N\NC(=O)c1cccs1)c1cc2ccccc2oc1=O | 42.0 | - | - | - | - | -
Cc1ccc(NC(=O)NC(=O)CSc2nnnn2C)c(C)c1 | - | - | - | - | - | 20545
SMILES | GDH-TPI inh | BoNT-F LC inh | Anthrax LF prot | FBA Mtb inh | BoNT A protease | Bead autofluor
O=C(CN1c2cccc3cccc(c23)S1(=O)=O)N1CCOCC1 | - | - | - | - | - | 16664
CCc1ccc(NC(=S)N(CCOC)C2CCN(C(C)=O)CC2)cc1 | - | 39.9 | - | - | - | -
COc1ccc(N(CC(=O)NCCC2=CCCCC2)S(C)(=O)=O)cc1OC | - | - | - | - | - | 22438
CCCC(=O)Nc1ccc(C(=O)NNC(=O)c2cccs2)cc1 | - | - | - | - | - | 22535
Cc1ccc(CNC(=O)c2ccccc2NS(=O)(=O)c2ccc(Cl)nc2)cc1 | - | - | - | - | - | -
COc1ccc(OC)c(-c2csc(N(CC3CCCO3)C(=O)Cc3ccccc3)n2)c1 (stereo not drawn) | - | - | - | - | - | -
CCc1c(C)nc2cc(-c3ccccc3)[nH]n2c1=O | - | 36.2 | - | - | - | -
Cc1ccsc1C(=O)OCC(=O)Nc1c(C)n(C)n(-c2ccccc2)c1=O | - | - | - | - | - | -
CC1=CC(=O)N(c2ccc(C)cc2)C1c1ccc(Cl)cc1 (stereo not drawn) | - | - | - | - | - | -
Cc1cccc(C)c1NC(=O)N1CCC(c2nc3ccccc3o2)CC1 | - | - | - | - | ? | 23165
Nc1c(Cl)c(Cl)nc(C(=O)OCC(=O)NCc2ccccc2)c1Cl | - | - | - | - | - | -
COc1ccc(/C=N/N=C2/NC(=O)C(CC(=O)O)S2)cc1OCc1ccccc1Cl (stereo not drawn) | 46 | - | - | - | - | -
c1ccc2c(c1)CC/C2=N/Nc1nc2ccccc2[nH]1 | 49 | - | - | - | - | -
COc1ccccc1/C=C/C1=NC(=C\C=C/c2ccccc2)/C(=O)O1 | - | 58 | - | - | - | -
COc1ccc(S(=O)(=O)N2CCN(C(=O)CC(C)C)CC2)cc1 | - | 40 | - | - | - | -
COc1cccc(N2CCN(C(=O)CCC(=O)N3CCOc4ccc(C)cc43)CC2)c1 | - | - | - | - | - | -
CCCc1[nH]n(-c2ccc([N+](=O)[O-])cc2)c(=O)c1C=NCCCn1ccnc1 | 31.9 | - | - | - | - | -
CCOC(=O)CSc1nc(C)c(C(C)=O)cc1C#N | - | - | - | - | - | 23558
NC1=NC(=O)/C(=C\c2cccs2)S1 | 48.3 | - | - | - | - | -
COc1cc2c(cc1OC)C1(NCC2)C(=O)Nc2ccccc21 (stereo not drawn) | - | - | - | - | - | 16750
C/C(Cl)=C/CSc1nnc2n(N)c(=O)c3ccccc3n12 | - | - | - | - | - | 23180
COc1cc2[nH]c(=O)n(CCCCCC(=O)N3CCN(c4ccccc4)CC3)c(=O)c2cc1OC | - | - | - | - | - | 19560
COC(=O)c1ccccc1NS(=O)(=O)c1ccc(F)cc1 | - | - | - | - | ? | 20259
O=C(COc1ccccc1)NCc1ccccc1 | - | - | - | - | - | -
CCOC(=O)N1CCN(C(=O)C2CC(c3cc(OC)ccc3OC)=NO2)CC1 (stereo not drawn) | - | - | - | - | ? | 23965
CC(C)(C)n1nnnc1C(c1ccccc1F)N(Cc1ccco1)CC1CCCO1 (stereo not drawn) | - | - | - | - | - | -
CCOC(=O)/C(CCCN(CC)CC)=N\O | - | - | - | - | - | -
CCOc1ccc(C(=O)Nc2ccc(N3CCN(S(C)(=O)=O)CC3)cc2)cc1[N+](=O)[O-] | - | - | - | - | - | -
Cc1cc(Nc2nc3ccccc3[nH]c2=O)n(-c2ccccc2)n1 | 43 | - | - | - | - | -

Source: PubChem BioAssay (several laboratories)
